Source: PubChem
FBPA Giardia inh: Giardia lamblia aldolase inhibition; purified Giardia FBPA; Potency, µM (top dose mostly 59.6 µM), for inactives: top-dose activity, negative = inhibition, usual class: inhibitors; 0.71% of 290,000 active; AID 2451; further: potency means the concentration at half of the fitted maximal effect; nearly all actives have a fitted effect of over 55% in size
Target sequence (A8B2U2 whole entry, looked up): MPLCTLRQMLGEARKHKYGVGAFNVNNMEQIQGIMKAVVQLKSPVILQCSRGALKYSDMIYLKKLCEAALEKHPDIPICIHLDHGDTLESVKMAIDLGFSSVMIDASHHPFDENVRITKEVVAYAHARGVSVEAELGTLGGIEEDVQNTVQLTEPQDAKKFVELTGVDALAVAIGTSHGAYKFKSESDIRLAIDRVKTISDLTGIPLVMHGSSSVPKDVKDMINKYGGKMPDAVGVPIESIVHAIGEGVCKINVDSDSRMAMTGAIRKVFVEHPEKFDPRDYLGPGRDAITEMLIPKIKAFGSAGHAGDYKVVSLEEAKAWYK
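Giardia FBPA (40 nM reagent) was preincubated 10 min at RT with compound (up to 57.5 uM final), then substrate plus GAPDH/TPI/NAD/arsenate coupling system with diaphorase/resazurin was added; resorufin fluorescence (525/598 nm) was read after 20 min.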
Pf growth 48h: P. falciparum growth inhibition at 48 hours (one generation); P. falciparum luciferase growth in erythrocytes, 48 h; Potency, µM (doses to about 28.7 µM), without a hit: top-dose activity change, negative = inhibition, hits mostly inhibitors; 5.9% of 310,000 active; further: potency means the concentration at half of the fitted maximal effect
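A one-generation exposure of luciferase-tagged malaria parasites in RPMI 1640/Albumax erythrocyte culture, 37 C and 5% CO2. Inhibition is inferred from decreased luminescence after adding detection reagent.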
Pf growth 96h: P. falciparum growth inhibition at 96 hour, primary screen for plastid delayed-death inhibitors; Potency, µM (top dose mostly 28.7 µM), without a hit: at the top dose activity change, negative = inhibition, hits mostly inhibitors; AID 504834; P. falciparum luciferase reporter growth, 96 h; 6.9% of 320,000 active; further: potency means the concentration at half of the fitted maximal effect
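P. falciparum expressing integrated firefly luciferase, in erythrocytes at 2% hematocrit, 0.05% parasitemia, incubated with compounds 96 h at 37 C, 5% CO2. Growth inhibition read as loss of luminescence; two-generation exposure targets delayed-death apicoplast inhibitors.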
Sm TGR block: S. mansoni TGR enzyme inhibition | Q962Y6 | purified TGR, DTNB reduction, TNB absorbance 405 nm | Potency, µM (titrated, usually from 114 µM), inactives show at the top dose activity change, negative = inhibition, usual class: inhibitors | 3% of 360,000 active; further: potency means the concentration at half of the fitted maximal effect; nearly all actives have a fitted effect of over 60% in size
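First, TGR (20 nM dispensed) and NADPH were mixed with compound. Second, a 15 min room-temperature incubation followed. Third, further NADPH and then DTNB were added to start the reaction. Finally, TNB absorbance was monitored kinetically.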
HCMV inh: blocks human cytomegalovirus replication. HFF cells, HCMV-luciferase reporter, 72 h; stronger effect = lower value. activity change, negative = inhibition, % at 57.5 µM. 4.5% of 410,000 active. AID 1259415; in the data active means activity change below about -60%; inconclusive means no clear call, values can overlap the other calls; inactive means above about -39%
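Steps: HFFs plated, 16 h 37C; compounds added; HCMV-luciferase added to MOI 1 PFU/cell; 72 h 37C; OneGlo reagent, 5 min room temperature; luminescence read, normalized to controls.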
Starred values were filed as active, the others as inactive; ? = inconclusive; nt = no result shown. Compounds with a hit are over-represented: about 14% of the library has one in this group of screens. Unless noted, the call rests on the fitted dose curve; in most records, active means well fitted curve in the direction sought with a large enough effect; inconclusive means small, poorly fitted or top-dose-only effect, or another doubt; inactive means no such curve, though single readings can be large; an effect the other way counts as inactive or inconclusive. On the % scale 0 is the no-effect control and ±100 the full control effect.

SMILES	FBPA Giardia inh	Pf growth 48h	Pf growth 96h	Sm TGR block	HCMV inh
Cc1cccc(N2C(=O)C(CC(=O)Nc3ccccc3)N(C3CCCCC3)C2=O)c1 (centres undefined)	nt	nt	nt	4%	17
Cc1ccc(-c2csc3ncn(-n4c(C)ccc4C)c(=O)c23)o1	10%	13µM*	0.74µM*	6.3µM*	28
COc1ccc(C(=O)NCC(=O)N=Nc2c(O)n(C)c3ccccc23)cc1OC	-1%	-10%	-6%	8%	-61*
Cc1cccc(NC(=O)N2CCC3(CC2)Oc2ccccc2C(=O)N3Cc2ccccc2F)c1C	nt	nt	nt	-2%	-35
COc1cc(-c2cc(C(=O)Nc3c(Cl)cc(Cl)cc3Cl)c3ccccc3n2)cc(OC)c1OC	-4%	13µM*	?	-7%	11
C=Cc1ccc(Cn2c(C(=O)O)c(CNCCc3ccccc3)c3ccc(C)cc32)cc1	nt	nt	nt	-10%	-90*
COc1ccc(C[C@H]2CN3C(=NC[C@@H]3Cc3ccccc3)N2C[C@H](C)NC(=O)CCC2CCCCC2)cc1	-2%	1.7µM*	2.6µM*	-7%	nt
CCN1C(=O)[C@H]2[C@@H](c3ccc(OC)cc3)N[C@]3(CCCN(CC4CCCCC4)C3=O)[C@H]2C1=O	nt	nt	nt	nt	15
N#Cc1ccc(CN2CCC3(CC2)CCN(C(=O)c2ccncc2)CC3)cc1	2%	nt	nt	nt	nt
COc1cccc(NS(=O)(=O)NC(=O)c2c[nH]c3ccccc23)c1	nt	12µM*	72%	0%	-25
Cc1nn(-c2ccccc2)c(Oc2ccccc2)c1C=O	-2%	-3%	-22%	-1%	12
O=C(NCc1ccc(F)cc1)c1cc2c(=O)n3ccccc3nc2s1	nt	nt	nt	1%	9
C/C(Cl)=C\Cn1c(O)c(N=NC(N)=S)c2cc(Br)ccc21	?	10µM*	?	0%	-109*
CCOC(=O)C1(CCc2ccccc2)CCN(Cc2c(O)cccc2OC)CC1	-1%	0.26µM*	31%	4%	-18
C=C(C)Cn1c(N2CCC(Cc3ccccc3)CC2)nc2c1c(=O)[nH]c(=O)n2C	-3%	13µM*	?	2%	-23
CC(C)N(C(=O)[C@H]1C[C@H](CC(=O)NCCC2=CCCCC2)C(=O)N2CCc3c([nH]c4ccc(Cl)cc34)[C@]12C)C(C)C	nt	nt	nt	nt	-91*
OC[C@H]1O[C@H](c2nc(-c3nc(-c4cccs4)no3)cs2)C[C@@H]1O	nt	nt	nt	nt	53
CC1=CC(=O)C(Sc2ccc(C)cc2)=CC1=O	nt	nt	nt	nt	-18
COc1cccc(-n2c(SCC(=O)Nc3cccc(C)c3)nc3c([nH]c4ccccc43)c2=O)c1	nt	nt	nt	21%	15
NS(=O)(=O)c1ccc(CCNC(=O)CNC(=O)C2CCCCC2)cc1	-1%	10%	12µM*	15%	-1
CC(=O)c1ccc(-n2c(CCC(=O)O)ccc2-c2ccccc2)cc1	14%	0%	9%	40µM*	-30
O=C(COCc1cc(-c2ccco2)on1)Nc1cccc(O)c1	nt	nt	nt	3%	0
Cc1cccc(-n2c(Cn3nc(C)c([N+](=O)[O-])c3C)n[nH]c2=S)c1	-12%	-9%	?	-24%	-98*
COc1cccc(/C=C/c2nc(C#N)c(N3CCN(C)CC3)o2)c1	nt	nt	nt	33%	-3
COc1ccc(-c2[nH][nH]c(=O)c2NC(=O)c2ccccn2)cc1	nt	nt	nt	nt	-6
CCCn1c(C)cc(C(=O)CN2C(=O)c3ccccc3S2(=O)=O)c1C	nt	nt	nt	nt	-86*
COc1ccc(-c2cc(C(=O)NCC(c3ccccc3)N(C)C)c3ccccc3n2)cc1OC (centres undefined)	-1%	10µM*	9.3µM*	-23%	32
